Compounds with a hit are over-represented: about 2.9% of the library has one in this group of screens.
N-glyco inh: blocks N-linked glycosylation in D54 reporter cells | 360,000 tested, 0.23% active | AID 588692 | reporter increase, % at 12.5 µM | D54 ERlucT glycosylation luciferase reporter, 24 h; percent of 100 nM tunicamycin response;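 active = mean luciferase reporter signal, scaled so untreated is 0 and the glycosylation-blocking control 100, at or above a set limit in every replicate; inconclusive = mean reaches the limit but not every replicate does; inactive = mean below the limit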;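 also: luciferase carries N-glycosylation sites so blocking glycosylation raises the light; 0% = median of neutral control wells and 100% = median of 100 nM tunicamycin wells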
Vif imaging: HIV Vif inhibition. HEK293T cells, Vif self-association by quenched fluorescence, imaging, 24 h. inhibition, % at 7.49 µM. 340,000 tested, 0.35% active. AID 602346; in the data active = inhibition above about 50%, passing the limit was not always enough; inconclusive = no clear call, values can overlap the other calls; inactive = below about 31%
Wnt act: activates Wnt/beta-catenin signaling in a reporter cell assay. activator, plate reader. activation, % at 9.35 µM. 300,000 tested, 1.2% active. AID 743398; in the data active = activation above about 30%, passing the limit was not always enough; inconclusive = no clear call, values can overlap the other calls;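 also: 0% = neutral control wells and 100% = positive control wells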
esBAF inh: blocks esBAF chromatin remodeling in mouse ES cells. 350,000 tested, 2% active. AID 602393. reporter increase, % at 12.5 µM. Bmi1-luciferase knock-in reporter, 24 h; 100% = twice the neutral-well signal; in the data active = activation above about 40%; inconclusive = no clear call, values can overlap the other calls;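 also: 0% = median of the plate's neutral control wells and 100% = double that signal; a rise in the Bmi1 reporter signal indicates esBAF inhibition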
MITF TRPM1 HTS: activators of MITF-driven TRPM1 promoter activity in SK-MEL-5 cells; SK-MEL-5 TRPM1-promoter luciferase, 24 h; % of positive control, neutral wells = 0; 300,000 tested, 0.75% active; activation, % at 12.5 µM;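 active = mean activation of at least 80% with every replicate also reaching 80%; inconclusive = mean reaches 80% but some replicate falls short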;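 also: 0% = neutral control wells and 100% = parthenolide positive control wells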
PvdQ acylase: P. aeruginosa PvdQ acylase inhibition; purified PvdQ acylase, fluorescence plate reader; inhibition, % at 10 µM; 340,000 tested, 0.063% active; AID 488965; in the data active = inhibition above about 30%, passing the limit was not always enough; inconclusive = no clear call, values can overlap the other calls;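 also: 0% = vehicle neutral wells and 100% = reference inhibitor wells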
Starred values were filed as active, the others as inactive; ? = inconclusive; . = no result shown.

SMILES	N-glyco inh	Vif imaging	Wnt act	esBAF inh	MITF TRPM1 HTS	PvdQ acylase
Cc1cc(NC(=O)c2ccccc2)c(Cl)cc1N	0	116*	-1	-59	-22	-17
S=C(Nc1ccc2c(c1)OCO2)Nc1ccc2c(c1)OCO2	4	-5	5	51*	31	-12
Cc1ccc(CN2CCN(C3CCCC3)C(CCO)C2)s1 (stereo not drawn)	0	-3	31*	-1	8	-4
CCOC(=O)Cc1cc(=O)n2[nH]c(-c3ccccc3)cc2n1	1	-3	-4	2	-8	-1
C[C@@H]1CCCCO[C@H](CN(C)C(=O)Nc2ccc3c(c2)OCO3)[C@H](C)CN([C@H](C)CO)C(=O)c2cc(NC(=O)Cc3ccccc3)ccc2O1	.	.	.	1	.	.
N#C/C(=C\c1cccs1)C(=O)Nc1ccccn1	1	-1	74*	.	89*	10
Clc1ccc(-c2nnc(-c3cccnc3)o2)cc1	0	-1	9	47*	.	1
CC1(C)CC(=O)c2cnc(N3CCc4ccccc4C3)nc2C1	-9	-10	16	69*	61	3
COc1ccc2c(c1)C1=NN(/C(C)=C/C(C)=O)C(c3ccc(F)cc3)C1CC2 (stereo not drawn)	4	2	.	.	9	11
CC(C)C(=O)Nc1ccc2c(c1)C(=O)N(C)[C@H]1CC[C@@H](CC(=O)NCc3cccc(F)c3)O[C@H]1CO2	.	.	.	1	.	.
CC1CCCN(C(=O)COC(=O)Cc2c(F)cccc2Cl)C1 (stereo not drawn)	0	13	14	45*	60	-11
O=C(c1ccccn1)N1C[C@H]2[C@@H](c3ccccc31)[C@@H](CO)N2C(=O)c1ccccn1	.	.	.	-4	.	.
Cc1ccc(OCCSc2ncnc3nc[nH]c23)cc1	-3	-1	.	.	90*	-32
CC1CCN(C(=O)COC(=O)c2cccs2)CC1	-5	30	-3	65*	41	19
COc1ccc(C(=O)Nc2ccc(N3CCN(C(=O)C(C)C)CC3)cc2)cc1[N+](=O)[O-]	0	64*	.	-5	9	-4
CO[C@H]1CN(C)C(=O)c2ccc(NS(=O)(=O)c3ccccc3Cl)cc2OC[C@@H](C)NC[C@@H]1C	.	.	.	0	.	.
CC1CCN(c2nc3ccc(C(=O)O)cc3s2)CC1	-13	18	.	-71	-90	-1
C[C@H](CO)N1C[C@H](C)[C@H](CN(C)Cc2ccc(Oc3ccccc3)cc2)OCc2cn(nn2)CCCC1=O	.	.	.	-2	.	.
O=C(c1cc(-c2ccccc2)nc2ccccc12)N1CCCC1	-2	-6	0	-3	-10	-12
CO[C@H]1CN(C)C(=O)c2ccc(NC(=O)c3nc4ccccc4s3)cc2OC[C@@H](C)N(Cc2cncnc2)C[C@@H]1C	.	.	.	14	.	.
c1ccc(-c2cc(NCCN3CCCCC3)c3ccccc3n2)cc1	71*	-20	0	-10	-49	-1
COc1ccc(N=c2cc(-c3ccc(OC)cc3)oc3ccccc23)cc1	-4	4	119*	.	20	6
Clc1cccc(CSc2ncnc3c2ncn3C2CCCCO2)c1 (stereo not drawn)	-3	-4	8	76*	75	-10
CCS(=O)(=O)N1Cc2ccccc2CC1C(=O)Nc1ccc(C)cc1 (stereo not drawn)	1	0	18	49*	.	-10
CCC(=O)N1CCCCN2[C@@H](CO)[C@H](c3ccc(C#Cc4ccccc4F)cc3)[C@@H]2C1	.	.	.	1	.	.
SMILES	N-glyco inh	Vif imaging	Wnt act	esBAF inh	MITF TRPM1 HTS	PvdQ acylase
COCC(=O)Nc1ccc2c(c1)[C@H]1C[C@@H](CC(=O)NCCN3CCCCC3)O[C@H](CO)[C@H]1O2	.	.	.	0	.	.
Cn1cnc([N+](=O)[O-])c1Sc1ncnc2nc[nH]c12	130*	-1	11	.	.	-3
NNC(=O)c1nc(-c2ccccc2)cc(-c2ccccc2)n1	47*	-4	7	-5	.	4
CCCC#Cc1cnc2c(c1)C(=O)N([C@@H](C)CO)C[C@H](C)[C@@H](CN(C)Cc1ccccc1F)O2	.	.	.	5	.	.
O=C(C[C@@H]1C=C[C@@H](NS(=O)(=O)c2ccc(F)cc2)[C@@H](CO)O1)N1CCC(Cc2ccccc2)CC1	.	.	.	3	.	.
O=c1oc2cc(O)ccc2cc1-c1ccccc1	5	4	0	36	44	-34
Cc1ccc2c(c1)c(C)c(C)n2CC(O)Cn1nnc2ccccc21 (stereo not drawn)	-6	2	?	63*	.	7
CC1CCc2c(sc(NC(=O)C3CCCO3)c2C#N)C1 (stereo not drawn)	-2	0	7	?	128*	10
CN(C)C(=O)C[C@H]1CC[C@@H]2[C@H](COC[C@H](O)CN2Cc2ccc(C(F)(F)F)cc2)O1	.	.	.	-5	.	.
Cc1ccc(OCc2nc3ccccc3[nH]2)cc1	-8	31	18	19	25	8
CC(=O)NCc1ccc(-c2csc(-c3cccs3)n2)cc1	-1	-2	20	53*	55	-8
CCOC(=O)c1sc(=NC(=O)CCSc2ccccc2)n(C)c1C	1	-3	26	.	114*	-5
COc1ccccc1Cc1c(-c2cccc(Cl)c2)nc2ccc(Br)cn12	-2	.	5	42*	.	.
CCOC(=O)c1c(C)[nH]c(O)c1C=Nc1ccccc1	0	4	2	1	.	-11
CC(C)C(=O)Nc1cccc(NC(=S)NC(=O)c2ccc3c(c2)OCO3)c1	-2	-14	27	62*	76	-20
CCCN1C[C@@H](C)[C@@H](OC)CN(C)C(=O)c2cc(NC(=O)COC)ccc2OC[C@H]1C	.	.	.	-2	.	.
CCOC(=O)c1ccc2nc(C)c(CCC(C)=O)c(Cl)c2c1	-3	2	.	63*	.	-21
COc1ccc(N/C=C/C(=O)c2ccc3c(c2)OCO3)cc1OC	1	-9	.	.	73	-7
O=C(/C(=C\c1ccccc1)c1nc2ccccc2[nH]1)c1ccc(Cl)cc1	34*	2	.	.	-18	3
CCCSc1nsc(NC(=O)CCC)n1	-5	12	20	28	113*	-11
O=C(NCCc1cccs1)C1CC(c2ccccc2[N+](=O)[O-])=NO1 (stereo not drawn)	2	12	?	66*	40	-7
COc1cccc(-c2cnc3c(c2)C(=O)N([C@H](C)CO)C[C@@H](C)[C@H](CN(C)Cc2ccc(C(=O)O)cc2)O3)c1	.	.	.	1	.	.
Clc1ccccc1OCCn1cnc2ccccc21	-2	5	.	51*	60	0

High-throughput results (PubChem)
